In PubChem BioAssay:
Calls of active or inactive are those of the source. Unless noted, how the calls were made is not given here.

Assays:
[1] = resazurin metabolic signal in HepG2 cells – cell-based, resazurin fluorescence, 24 h, PK04 Diversity Set, profiling panel (AID 1172); details: HepG2 viability, higher = more signal; further: test concentration not given here
[2] = budding yeast growth changes without added modifier – OD600, strain BY4716, 24 h, basal condition, primary screen (AID 1173); details: S. cerevisiae BY4716 growth, OD600, 24 h; higher = more signal, called active from +8 up or from −8 down
[3] = viability profiling in MM1S myeloma cells – cell-based, resazurin fluorescence, basal, 24 h, PK04 Diversity Set, profiling panel (AID 1174); details: higher = more signal, called active from +8 up or from −8 down;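 further: MM1S multiple myeloma cell line; test concentration not given here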
[4] = target: Dihydroorotate dehydrogenase (quinone), mitochondrial (Plasmodium falciparum (isolate 3D7)) (UniProt Q08210); assay: inhibition of P. falciparum DHODH – biochemical, C-terminal His tag, absorbance 600 nm, primary screen (AID 1175); details: PfDHODH enzyme, DCIP absorbance 600 nm; higher = more signal, called active from +8 up or from −8 down;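 further: recombinant parasite enzyme with a five histidine tag at its C terminus; test concentration not given here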
[5] = inhibition of PAO1 biofilm formation – strain PAO1, LB-PBS medium, absorbance 600 nm, primary screen (AID 1176); further: test concentration not given here; details: P. aeruginosa PAO1 growth/biofilm, A600, 12 h; higher = more signal
[6] = growth modulation of vineyard yeast isolate – strain RM11-1a, OD600, basal, 24 h, primary screen (AID 1177);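 further: cultures grown under basal conditions with no added stressor; test concentration not given here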; details: S. cerevisiae RM11-1a growth, OD600, 24 h; higher = more signal, called active from +8 up or from −8 down
[7] = growth of efflux-deficient E. coli DRC39 – strain DRC39, OD650, 24 h, E. coli filamentation inducers, primary screen (AID 1178);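 further: growth measured as culture turbidity by optical density at 650 nm; test concentration not given here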; details: E. coli DRC39 acrAB, higher = more signal, called active from +8 up or from −8 down
[8] = growth of efflux-deficient E. coli DRC39 – strain DRC39, OD650, 48 h, E. coli filamentation inducers, primary screen (AID 1179);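 further: screen aims at cell division blockers that make cells filament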; details: E. coli DRC39 delta-acrAB growth, higher = more signal, called active from +8 up or from −8 down
[9] = viability profiling in RPMI8226 myeloma cells – cell-based, resazurin fluorescence, basal, 24 h, PK04 Diversity Set, profiling panel (AID 1180); details: higher = more signal;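 further: RPMI8826 multiple myeloma cell line at 5000 cells per well; test concentration not given here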
[10] = target: E3 ubiquitin-protein ligase XIAP (Homo sapiens) (UniProt P98170); assay: small molecules binding XIAP protein – biophysical, small-molecule microarray, fluorescence 635 nm, primary screen (AID 1181); details: higher = more signal;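 further: score merges 667 nm emission and signal to noise over triplicate slides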
Sequence of E3 ubiquitin-protein ligase XIAP (Homo sapiens) (P98170 whole entry, looked up): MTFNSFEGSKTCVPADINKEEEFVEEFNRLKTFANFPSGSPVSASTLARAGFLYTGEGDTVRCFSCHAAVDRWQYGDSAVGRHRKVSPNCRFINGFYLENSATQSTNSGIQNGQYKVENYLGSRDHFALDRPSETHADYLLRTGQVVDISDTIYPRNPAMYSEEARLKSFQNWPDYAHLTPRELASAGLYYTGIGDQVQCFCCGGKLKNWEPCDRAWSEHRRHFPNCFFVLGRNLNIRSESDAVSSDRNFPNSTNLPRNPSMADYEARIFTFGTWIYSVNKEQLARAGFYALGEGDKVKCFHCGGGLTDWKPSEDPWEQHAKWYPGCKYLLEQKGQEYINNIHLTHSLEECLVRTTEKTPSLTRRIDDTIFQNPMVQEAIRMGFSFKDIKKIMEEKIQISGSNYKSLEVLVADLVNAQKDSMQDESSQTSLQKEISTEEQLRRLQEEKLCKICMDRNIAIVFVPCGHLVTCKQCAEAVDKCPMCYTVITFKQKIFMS

Sequence of Dihydroorotate dehydrogenase (quinone), mitochondrial (Plasmodium falciparum (isolate 3D7)) (Q08210 whole entry, looked up): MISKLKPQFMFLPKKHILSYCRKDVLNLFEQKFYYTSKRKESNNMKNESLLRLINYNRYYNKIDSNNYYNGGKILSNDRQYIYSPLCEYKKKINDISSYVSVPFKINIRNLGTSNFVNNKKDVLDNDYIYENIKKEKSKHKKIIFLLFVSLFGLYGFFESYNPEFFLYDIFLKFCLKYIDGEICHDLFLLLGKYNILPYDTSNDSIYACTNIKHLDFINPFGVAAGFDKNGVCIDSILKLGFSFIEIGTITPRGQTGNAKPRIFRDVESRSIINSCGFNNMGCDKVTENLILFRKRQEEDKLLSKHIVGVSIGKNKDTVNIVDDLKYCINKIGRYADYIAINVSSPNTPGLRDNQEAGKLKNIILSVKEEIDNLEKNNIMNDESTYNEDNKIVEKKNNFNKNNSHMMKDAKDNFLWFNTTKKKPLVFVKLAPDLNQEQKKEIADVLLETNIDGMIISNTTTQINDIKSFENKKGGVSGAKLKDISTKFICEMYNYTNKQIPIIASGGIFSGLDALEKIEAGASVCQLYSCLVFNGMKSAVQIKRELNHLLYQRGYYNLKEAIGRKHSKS

SMILES | z-score [1] | z-score [2] | z-score [3] | composite z-score [4] | z-score [5] | z-score [6] | z-score [7] | z-score [8] | z-score [9] | composite z-score [10]
COC(=O)c1c(CC[C@@H](CO)NC(=O)N[C@H](Cc2ccccc2)Cn2cc(-c3ccccc3N)nn2)oc(C(C)=O)c1C(=O)OC | -0.601 | -1.2 (inactive) | 0.505 (inactive) | -0.433 (inactive) | -0.109 (inactive) | -0.053 (inactive) | 1.18 (inactive) | 0.561 (inactive) | 0.336 | -0.127
CN1C(=O)C2C(C1=O)C1C=C(CCCO)C2C(c2ccc(CN3CCCC3)cc2)N1C (stereo not given) | -1.03 | 1.04 (inactive) | -1.78 (inactive) | -3.89 (inactive) | -1.02 (inactive) | 0.626 (inactive) | -0.815 (inactive) | -0.296 (inactive) | -0.802 | 0.182
CCOc1ccc(N2C(=O)/C(=C/C=C/c3ccccc3OC)S(=O)(=O)C2c2cccc([N+](=O)[O-])c2)cc1 (stereo not given) | 1.28 | -1.52 (inactive) | -2.33 (inactive) | -1.74 (inactive) | 1.07 (inactive) | -1.44 (inactive) | 0.777 (inactive) | 0.765 (inactive) | -0.548 | 0.0264
COCCOC(=O)N1C(=O)[C@@]2(c3cc(C#CCNC(N)=O)ccc31)[C@H](c1ccccc1OCCO)N1[C@H](c3ccccc3)[C@H](c3ccccc3)OC(=O)[C@H]1[C@@H]2C(=O)N1CCN(c2ncccn2)CC1 | -0.0783 | 0.353 (inactive) | -0.0546 (inactive) | -1.48 (inactive) | 2.49 (inactive) | 0.733 (inactive) | 0.924 (inactive) | 1.18 (inactive) | 0.241 | -0.152
O=C1C[C@]2(c3ccc([N+](=O)[O-])cc3)C(=O)N(CCN3CCOCC3)c3cc(CO)ccc3[C@H]2N1CC12CC3CC(CC(C3)C1)C2 | -0.0113 | -0.0207 (inactive) | 0.639 (inactive) | -6.92 (inactive) | 0.277 (inactive) | -0.028 (inactive) | 0.577 (inactive) | -0.0127 (inactive) | -0.391 | 0.476
COC(=O)[C@@H]1N=C(c2ccc(OCCCO)cc2)O[C@@H]1c1ccccc1N=[N+]=[N-] | 1.92 | -4.88 (inactive) | 0.856 (inactive) | 0.458 (inactive) | 1.2 (inactive) | -0.82 (inactive) | 2.09 (inactive) | 0.995 (inactive) | 0.0154 | 0.267
Cc1cc2c(c(=O)o1)[C@H](O)[C@H]1O[C@H]1C2=O | 0.145 | -2 (inactive) | -1.19 (inactive) | 0.44 (inactive) | -0.282 (inactive) | -0.627 (inactive) | -0.973 (inactive) | -0.662 (inactive) | -0.764 | -0.176
CCOC(=O)NN=C1C[C@@H](O)[C@@H](O)[C@@H]2[C@@H]3C(=O)N(C4CCCCC4)C(=O)[C@@H]3CC[C@@H]12 | -0.252 | 0.126 (inactive) | -0.292 (inactive) | -1.71 (inactive) | 0.283 (inactive) | -0.845 (inactive) | -0.959 (inactive) | -0.499 (inactive) | -0.145 | -0.102
C=CC[C@@H]1C=C[C@H](ON=C(C)CCN2CCc3nc(CC)c(CC)cc3C2)[C@@H](CO)O1 | -0.127 | -0.392 (inactive) | -0.439 (inactive) | -1.29 (inactive) | -0.0417 (inactive) | 0.189 (inactive) | 0.0116 (inactive) | 0.138 (inactive) | -0.639 | 0.0178
O=C1C[C@@H](O)[C@@H](O)[C@@H]2[C@@H]3C(=O)N(Cc4ccc5c(c4)OCO5)C(=O)[C@@H]3CC[C@@H]12 | 0.227 | 0.189 (inactive) | -0.0728 (inactive) | 0.745 (inactive) | -0.131 (inactive) | 0.258 (inactive) | 0.0081 (inactive) | 0.0272 (inactive) | -0.707 | 0.0908
C=CC[C@]1(C(=O)NCc2ccccc2)N=C(c2ccc(OCCCO)cc2)O[C@H]1c1ccccc1 | 0.527 | -0.127 (inactive) | -0.223 (inactive) | -0.649 (inactive) | -0.193 (inactive) | 1.15 (inactive) | 0.0557 (inactive) | -0.126 (inactive) | -0.0458 | -0.102
C=C(/C(=C/C[C@H](OC(=O)c1ccncc1)c1ccc(OCCO)cc1)c1cnc2ccccc2c1)C(C)C | 0.145 | -0.753 (inactive) | -0.777 (inactive) | -2.73 (inactive) | 0.85 (inactive) | 0.0942 (inactive) | -1.05 (inactive) | -1.02 (inactive) | 0.0076 | 0.13
C[N+](C)(C)CCCCCCNC(=O)[C@@H]1C[C@@H]2C(=O)N3CCC[C@H]3C(=O)N2[C@@H]1c1cccc(OCCO)c1 | 2.14 | -0.887 (inactive) | 0.984 (inactive) | -1.83 (inactive) | 0.808 (inactive) | -0.183 (inactive) | 0.0995 (inactive) | -0.514 (inactive) | -0.245 | -0.0655
COC(=O)[C@@]1(Cc2ccc(F)cc2)[C@H]2c3cc(C(=O)N(C)C)n(Cc4ccc(OC)c(OC)c4)c3C[C@H]2CN1C(=O)c1ccccc1 | -1.05 | -0.0211 (inactive) | -1.8 (inactive) | -3.71 (inactive) | 3.14 (inactive) | 0.348 (inactive) | -0.252 (inactive) | -1.45 (inactive) | -0.484 | 0.276
COC(=O)[C@@H]1CCCN1C(=O)[C@@H](C)CO | -0.337 | -1.06 (inactive) | -0.379 (inactive) | -2.93 (inactive) | 0.0372 (inactive) | -0.213 (inactive) | -1.47 (inactive) | -2.18 (inactive) | -0.376 | -0.0415
CC[C@@H](c1ccccc1)n1c(=O)n2n(c1=O)[C@H]1[C@H](O)[C@@H]3O[C@@H]3C(=NOCC=C(C)CCC=C(C)C)[C@H]1CC2 | -0.301 | 0.11 (inactive) | -0.16 (inactive) | 0.0031 (inactive) | -0.261 (inactive) | 1.01 (inactive) | -0.271 (inactive) | -1.98 (inactive) | -0.451 | -0.141
CO[C@@H]1COC(=O)CC=C[C@@H](C)[C@H](OC)COC(=O)[C@H](COCc2ccccc2)NC(=O)CC=C[C@H]1C | 0.628 | -1.13 (inactive) | -0.0928 (inactive) | -0.0234 (inactive) | -0.225 (inactive) | -0.47 (inactive) | 0.406 (inactive) | -0.723 (inactive) | 1.35 | 0.17
C[C@H](c1ccccc1)N1C(=O)[C@H]2[C@@H]3C(=CC[C@H]2C1=O)C(=O)[C@H]1O[C@H]1[C@H]3O | -2.54 | -3.82 (inactive) | -8.01 (active) | -1.74 (inactive) | -0.993 (inactive) | -0.141 (inactive) | 0.144 (inactive) | 0.494 (inactive) | -5.33 | 0.288
O=C1[C@H]2[C@H]3[C@H](O)[C@H](O)CC(=NOCc4ccccc4)[C@H]3CC[C@H]2C(=O)N1c1cccc(Oc2ccccc2)c1 | 1.44 | -0.47 (inactive) | 0.968 (inactive) | -0.278 (inactive) | -0.131 (inactive) | -0.0244 (inactive) | 0.416 (inactive) | -0.482 (inactive) | 0.564 | -0.193
COC(=O)CC=C[C@H](C)[C@H](CO)NS(=O)(=O)c1ccc(C)cc1 | -0.502 | -0.342 (inactive) | -0.701 (inactive) | 0.0702 (inactive) | 1.09 (inactive) | -0.513 (inactive) | -0.586 (inactive) | -0.6 (inactive) | 0.139 | -0.123
CC(=O)OC[C@H]1O[C@H](CCON=C[C@@H](C)[C@H](OCc2ccccc2)C(C)C)C=C[C@@H]1OC(C)=O | -0.374 | 0.604 (inactive) | -0.81 (inactive) | -0.64 (inactive) | 0.0039 (inactive) | -0.399 (inactive) | -0.983 (inactive) | -2.1 (inactive) | -0.429 | -0.215
C#C[C@@H](CC)O[Si](C#Cc1ccc(Oc2ccccc2)cc1)(C(C)C)C(C)C | -0.543 | -0.87 (inactive) | -0.613 (inactive) | -0.661 (inactive) | 0.833 (inactive) | 0.898 (inactive) | -0.568 (inactive) | -0.416 (inactive) | -1.1 | -0.0562
CC(C)NC(=O)[C@@H]1c2ccccc2C(=O)N(CC23CC4CC(CC(C4)C2)C3)[C@H]1c1ccc(CO)cc1 | 0.64 | -1.23 (inactive) | 0.955 (inactive) | 0.61 (inactive) | 0.553 (inactive) | -1.52 (inactive) | 0.765 (inactive) | 1.59 (inactive) | 0.834 | -0.0172
COCC1=C2[C@@H](CCc3ccccc3)OB(O)C[C@@H]2n2c(=O)n(-c3ccccc3)c(=O)n2C1 | 0.0883 | -1.24 (inactive) | -0.177 (inactive) | 0.653 (inactive) | 0.248 (inactive) | -0.352 (inactive) | 0.969 (inactive) | 0.545 (inactive) | 0.0549 | 0.698
CCOC(=O)NN=C1C[C@@H](O)[C@@H](O)[C@@H]2[C@@H]3C(=O)N(C[C@@H]4CCCO4)C(=O)[C@@H]3CC[C@@H]12 | 0.208 | 0.623 (inactive) | -0.307 (inactive) | -0.851 (inactive) | -0.674 (inactive) | 0.664 (inactive) | 0.914 (inactive) | 1.4 (inactive) | 0.0557 | 0.0432
CCOC(=O)[C@H](CC(C)C)NC(=O)CCC1CC(OC(=O)NCCc2ccc(F)cc2)CC2(CCCC(COC(=O)NCc3ccccc3)O2)O1 (stereo not given in full) | -0.816 | -0.849 (inactive) | 0.409 (inactive) | -2.24 (inactive) | -0.613 (inactive) | -0.0385 (inactive) | -0.221 (inactive) | -0.565 (inactive) | 0.185 | -0.0333
